This is part of a sample that, as a whole, favours compounds with a hit. Of some 83,000 tested, about 20% had one in any assay.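 Growth was measured after 48 h exposure to one concentration of compound in 96-well plates. Values under 10 count as active.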 Values without a mark were called inactive. Calls of active or inactive are those of the source.
tested on: SK-MEL-2 melanoma; assay: NCI-60 one-dose screen, 48 h (100 = growth as untreated, 0 = no growth, -100 = all killed); details: 10 µM
Method: Growth inhibition of the SK-MEL-2 human tumor cell line is measured as a screen for anti-cancer activity. Cells are grown in 96 well plates and exposed to the test compound for 48 hours. Compounds are tested at a single concentration, which is 10^-5 M for most compounds. The reported endpoint is percent growth (GI% or GIPRCNT), where numbers from 0 - 100% represent growth inhibition, and numbers from -100% - 0 represent cell death. For example, a value of 40 represents 60% growth inhibition. A value of 0 means no net growth occurred over the course of the experiment. A value of -40 indicates 40% of cells at the beginning of the experiment died by the end of the experiment. A value of -100 means all cells are dead at the end of the experiment.
NCI-60 Human Tumor Cell Lines Screen was performed using the standard one-dose NCI protocol, which is described in more detail at https://dtp.cancer.gov/discovery_development/nci-60/default.htm.
Compounds with GIPRCNT values below 10 were considered active. Activity score was based on GIPRCNT using the following formula: […]
Score is 0 for GIPRCNT values of 100 or above, 50 for GIPRCNT values of 0, and 100 for GIPRCNT values of -100.

SMILES | growth
CCOc1ccc(/C=N/NC(=O)Cn2nc(Cc3ccc(OC)cc3)c3onc(C)c3c2=O)cc1 | 55.9%
COc1ccccc1-n1cc(C#N)c(N)c1C(=O)c1ccc(Cl)cc1Cl | -51.3% (active)
C#CCOc1cc(N(CC)CC)ccc1C(C(=O)NC(C)(C)C)N(C(=O)C1CCc2cc(F)ccc2O1)c1ccc(F)cc1F (stereo not given) | -30.4% (active)
O=C(Nc1ccc(Oc2ncnc3scc(Nc4n[nH]c(=S)s4)c23)cc1)C1(C(=O)Nc2cccc(C(F)(F)F)c2)CC1 | 113%
Cn1cc(/C=C(/SS/C(=C/c2cn(C)c3cccc(C(=O)O)c23)C(=O)O)C(=O)O)c2c(C(=O)O)cccc21 | 106%
Cc1ccc(S(=O)(=O)N2CCN(S(=O)(=O)c3oc(-c4ccccc4)nc3C#N)CC2)cc1 | 75%
COc1ccc(C2c3sc4ccc(C)cc4c3Oc3nc[nH]c(=O)c32)cc1 (stereo not given) | 68.8%
Cc1ccc2sc3c(c2c1)Oc1nc[nH]c(=O)c1C3c1cccc(F)c1 (stereo not given) | 102%
O=C(c1ccccc1)c1ccc2nc(-c3ccccc3Br)[nH]c2c1 | -93.9% (active)
COc1ccc(C2c3sc4ccc(C)cc4c3Oc3nc(N)nc(N)c32)cc1 (stereo not given) | 96%
O=[N+]([O-])c1cccc(-c2nnc3c(/C=C/c4ccccc4O)nc4ccccc4n23)c1 | 84.1%
O=C(c1ccc(Cl)cc1)C(c1c[nH]c2ccccc12)c1c[nH]c2ccccc12 | -66.5% (active)
C#C[C@]1(O)CC[C@H]2[C@@H]3CC=C4c5sc(Nc6ccc(N(C)C)cc6)nc5CC[C@]4(C)[C@H]3CC[C@@]21C | -33.1% (active)
COc1cc(C2CC(c3ccc(Oc4ccc(Cl)cc4)cc3)=NN2c2nc(-c3ccc(Cl)cc3)c(C#N)c(N3CCOCC3)n2)cc(OC)c1OC (stereo not given) | 106%
Cc1ccc(-c2nc(C#N)c(S(=O)(=O)N3CCN(S(C)(=O)=O)CC3)o2)cc1 | 75.5%
Cc1ccc(COc2ccc(NC(=O)Nc3ccc(Cl)c(C(F)(F)F)c3)cc2)cc1 | 85.3%
O=C(Nc1ccc(OCC(=O)c2ccc(Cl)cc2)cc1)Nc1ccc(Cl)c(C(F)(F)F)c1 | -35.4% (active)
O=C(Nc1ccc(OCc2ccc(Cl)cc2)cc1)Nc1ccc(Cl)c(C(F)(F)F)c1 | -30% (active)
Cn1cc(-c2cc(N)n3nc(-c4cn(C)c5ccccc45)cc3n2)c2cc(F)ccc21 | -92.5% (active)
COc1ccc(C(=O)COc2ccc(NC(=O)Nc3ccccc3)cc2)cc1 | 80.8%

SMILES | growth
Cc1ccc2c(c1)C(=O)/C(=C/c1c[nH]c3ccccc13)S2 | 99.7%
COc1cc(Nc2nc(O)c(/C=C3\C=Nc4ccccc43)s2)cc(OC)c1OC | -70.6% (active)
Cc1cc(N=C2NC(=O)S/C2=C\c2ccc(F)cc2)n[nH]1 | 11%
COc1ccc(Cc2nn(CC(=O)N/N=C/c3ccc(Br)cc3)c(=O)c3c(C)noc23)cc1 | 7.39% (active)
O=C(CN1CCN(c2ncnc3c2cnn3-c2ccccc2)CC1)Nc1ccc(Cl)cc1 | 34.2%
O=C(CSc1nc2ccccc2c(=O)n1-c1ccc(Cl)cc1)Nc1ccc(-c2nc3ccccc3[nH]2)cc1 | 82.1%
C#C[C@]1(O)CC[C@H]2[C@@H]3CC=C4c5sc(Nc6ccc(C(F)(F)F)cn6)nc5CC[C@]4(C)[C@H]3CC[C@@]21C | -26.8% (active)
COc1cccc(C(=O)CSc2nc(-c3ccc(OCc4ccccc4)c(OC)c3)c(C#N)c(=O)[nH]2)c1 | 91.7%
CCOC(=O)C1=C(N)N(c2ccc(C)cc2)C2=C(C(=O)CC(C)(C)C2)C1c1ccccc1Br (stereo not given) | 85%
O=C(CC(=O)Nc1ccc(Oc2ncnc3scc(Nc4n[nH]c(=S)s4)c23)cc1)Nc1ccc(Cl)cc1 | 98.3%
Cn1cc(-c2nc(N)nnc2-c2c[nH]c3ccccc23)c2cc(Br)cnc21 | 24.7%
COc1ccc(C2OC[C@@]3(C)C4CC[C@]5(C)C(CC=C6C7CC(C)(C)CC[C@]7(C(=O)O)CC[C@]65C)[C@@]4(C)C[C@@H](O)[C@@H]3O2)cc1 (stereo not given in full) | 102%
COc1ccc(NCc2cn(-c3ccc(C(=O)O)cc3)nc2-c2ccc(F)cc2)cc1C(F)(F)F | -30.9% (active)
Fc1ccc(/C=C/c2nc3ccccc3n3c(-c4ccc(Cl)cc4)nnc23)cc1 | 102%
COc1cc(-c2nc3ccc(C)cc3[nH]2)ccc1OCc1nnc(-c2ccccc2Br)o1 | 85.2%
CC1[C@H]2[C@H](C[C@H]3[C@@H]4CC=C5c6sc(Nc7cccc(Cl)n7)nc6CC[C@]5(C)[C@H]4CC[C@@]32C)O[C@]12CC[C@@H](C)CO2 (stereo not given in full) | 76.9%
O=C(Nc1ccc(OCc2ccc(F)cc2)cc1)Nc1ccc(Cl)c(C(F)(F)F)c1 | -34.7% (active)
COC(=O)CNC(=O)COc1c(OC)c(OC)cc2oc(-c3cccc(C(=O)Nc4ccc(Cl)cc4)c3)cc(=O)c12 | 12.7%
Cn1cc(-c2cc3nc(-c4c[nH]c5ccccc45)cc(N)n3n2)c2cc(Cl)ccc21 | -95.8% (active)
Nc1nnc(-c2c[nH]c3ncc(Br)cc23)c(-c2c[nH]c3ccc(Br)cc23)n1 | 7.13% (active)

— PubChem BioAssay (NCI)
